Activity calls are given as the source filed them. Unless noted, calls come from the whole dose curve; as a rule, active = well fitted curve in the direction sought with a large enough effect in the repeat runs; inconclusive = weak or mixed curves; inactive = no such curve, though single readings can be large; an effect the other way counts as inactive or inconclusive.
Experiments:
[1] = qHTS assay to identify small molecule antagonists of the thyroid receptor (TR) signaling pathway - cell viability counter screen (AID 743064); note: nearly all actives have a fitted effect of over 50% in size; note: potency is the fitted concentration of half-maximal effect
Outline: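 GH3.TRE-Luc rat pituitary cells dosed after 4 hr plating, co-stimulated with T3 at 1 nM final, incubated 23.5 h at 37 C. Viability measured in the same wells by CellTiter-Fluor fluorescence after 30 min further at 37 C.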

[2] = qHTS assay to identify small molecule antagonists of the thyroid receptor (TR) signaling pathway (AID 743065); note: nearly all actives have a fitted effect of over 55% in size; note: potency is the fitted concentration of half-maximal effect
Outline: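 GH3.TRE-Luc rat pituitary cells carrying two TR response elements driving luciferase were plated for 4 h, given compound plus 1 nM T3 (final), and incubated 23.5 h at 37 C. ONE-Glo luminescence measured reporter inhibition; CellTiter-Fluor fluorescence tracked cytotoxicity.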

[3] = tested on: thyroid hormone receptor (rat, GH3 cells); experiment: qHTS assay to identify small molecule agonists of the thyroid receptor (TR) signaling pathway (AID 743066; calls by dose curve)
[4] = molecular target: Estrogen receptor (Homo sapiens) (UniProt P03372); experiment: qHTS assay to identify small molecule antagonists of the estrogen receptor alpha (ER-alpha) signaling pathway (AID 743069; active = well fitted curve in the direction sought with a large enough effect in the signal ratio in the repeat runs, not every such curve was filed as active; inconclusive = weak or mixed curves, or effect the other way; inactive = no such curve, though single readings can be large or run the other way; the % refers to the signal ratio; note: potency is the fitted concentration of half-maximal effect)
Chain of Estrogen receptor (Homo sapiens) (P03372 whole entry, looked up): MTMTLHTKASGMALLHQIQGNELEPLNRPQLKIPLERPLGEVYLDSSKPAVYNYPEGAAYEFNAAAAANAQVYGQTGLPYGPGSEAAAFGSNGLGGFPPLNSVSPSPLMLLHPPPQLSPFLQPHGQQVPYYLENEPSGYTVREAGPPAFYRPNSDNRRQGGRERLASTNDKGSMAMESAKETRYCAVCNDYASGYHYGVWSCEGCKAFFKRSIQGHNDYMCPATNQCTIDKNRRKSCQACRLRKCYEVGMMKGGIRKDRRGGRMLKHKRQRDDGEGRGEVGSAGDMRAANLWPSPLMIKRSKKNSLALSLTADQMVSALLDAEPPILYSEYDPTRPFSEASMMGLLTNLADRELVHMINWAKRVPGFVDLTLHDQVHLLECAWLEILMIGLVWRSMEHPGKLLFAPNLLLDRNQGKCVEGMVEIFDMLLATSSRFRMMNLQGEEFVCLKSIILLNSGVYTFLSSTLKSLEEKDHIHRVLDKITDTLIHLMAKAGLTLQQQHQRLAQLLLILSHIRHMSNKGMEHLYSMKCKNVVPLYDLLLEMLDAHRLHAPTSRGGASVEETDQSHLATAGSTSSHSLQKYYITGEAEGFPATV
Outline: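 HEK293 cells stably carrying an ER-alpha-UAS-bla beta-lactamase reporter were pre-cultured overnight in 2% charcoal-stripped FBS medium. Test compounds in DMSO were added together with 17beta-estradiol for 18 hr at 37C. Read-out was fluorescence after 2 hr with LiveBLAzer B/G FRET substrate at room temperature.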

[5] = molecular target: Estrogen receptor (Homo sapiens) (UniProt P03372); experiment: qHTS assay to identify small molecule agonists of the estrogen receptor alpha (ER-alpha) signaling pathway (AID 743075; calls by dose curve; note: potency is the fitted concentration of half-maximal effect)
[6] = qHTS assay to identify small molecule antagonists of the estrogen receptor alpha (ER-alpha) signaling pathway using the BG1 cell line - cell viability counter screen (AID 743081);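 note: compound given together with 17beta-estradiol as the ER stimulus; nearly all actives have a fitted effect of over 45% in size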; note: potency is the fitted concentration of half-maximal effect
[7] = molecular target: Aromatase (Homo sapiens) (UniProt P11511); experiment: qHTS assay to identify aromatase inhibitors (AID 743083); note: nearly all actives have a fitted effect of over 55% in size; note: potency is the fitted concentration of half-maximal effect
Chain of Aromatase (Homo sapiens) (P11511 whole entry, looked up): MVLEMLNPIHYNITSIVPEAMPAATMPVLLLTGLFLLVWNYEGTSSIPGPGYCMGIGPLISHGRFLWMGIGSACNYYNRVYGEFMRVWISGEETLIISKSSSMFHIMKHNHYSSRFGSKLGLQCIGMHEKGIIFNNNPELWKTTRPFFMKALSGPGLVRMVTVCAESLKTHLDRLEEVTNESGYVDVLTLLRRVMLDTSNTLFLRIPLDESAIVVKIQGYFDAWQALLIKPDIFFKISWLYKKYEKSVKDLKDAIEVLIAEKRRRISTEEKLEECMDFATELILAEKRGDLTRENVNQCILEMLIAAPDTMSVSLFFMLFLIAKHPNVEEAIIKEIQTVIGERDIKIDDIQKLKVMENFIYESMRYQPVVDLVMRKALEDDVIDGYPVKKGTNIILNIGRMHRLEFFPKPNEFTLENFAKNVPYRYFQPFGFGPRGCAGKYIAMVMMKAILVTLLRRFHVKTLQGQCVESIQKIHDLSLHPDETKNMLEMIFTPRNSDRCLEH

[8] = qHTS assay to identify aromatase inhibitors - cell viability counter screen (AID 743084);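 note: cells stimulated with testosterone during compound exposure; nearly all actives have a fitted effect of over 55% in size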; note: potency is the fitted concentration of half-maximal effect
[9] = qHTS assay for small molecule agonists of the antioxidant response element (ARE) signaling pathway - cell viability counter screen (AID 743203; calls by dose curve; note: nearly all actives have a fitted effect of over 55% in size; note: potency is the fitted concentration of half-maximal effect)
Outline: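 Following 16 hrs of compound treatment at 37C, HepG2 cells with an ARE-controlled beta-lactamase gene were lysed with CellTiter-Glo. Luminescence was read after 30 min at room temperature.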

[10] = qHTS assay for small molecule activators of the heat shock response signaling pathway - cell viability counter screen (AID 743209); note: nearly all actives have a fitted effect of over 50% in size; note: potency is the fitted concentration of half-maximal effect
Outline: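 Readout: CellTiter-Glo luminescence, 30 min at room temperature. System: HSE-bla HeLa cells, 1500/well, plated overnight. Treatment: compounds in DMSO, 5 h at 37 C.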

[11] = qHTS assay for small molecule activators of the heat shock response signaling pathway (AID 743210; active = well fitted activation curve with a large enough effect in the signal ratio in the repeat runs, with a control signal flat, not every such curve was filed as active; inconclusive = weak or mixed curves; the % refers to the signal ratio)
Outline: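 HSE-bla HeLa cells (beta-lactamase reporter under heat shock response elements) were exposed to compounds for 5 h at 37 C, then loaded with LiveBLAzer B/G FRET substrate for 2.5 h at room temperature before fluorescence reading.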

[12] = qHTS assay to identify small molecule antagonists of the estrogen receptor alpha (ER-alpha) signaling pathway - cell viability counter screen (AID 743074; calls by dose curve; note: nearly all actives have a fitted effect of over 45% in size)
[13] = molecular target: Aryl hydrocarbon receptor (Homo sapiens) (UniProt P35869); experiment: qHTS assay to identify small molecule that activate the aryl hydrocarbon receptor (AhR) signaling pathway (AID 743085); note: nearly all actives have a fitted effect of over 15% in size; note: potency is the fitted concentration of half-maximal effect;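 for activation: HG2L7.5c1 human HepG2 liver cells with stably integrated DRE-driven firefly reporter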
Chain of Aryl hydrocarbon receptor (Homo sapiens) (P35869 whole entry, looked up): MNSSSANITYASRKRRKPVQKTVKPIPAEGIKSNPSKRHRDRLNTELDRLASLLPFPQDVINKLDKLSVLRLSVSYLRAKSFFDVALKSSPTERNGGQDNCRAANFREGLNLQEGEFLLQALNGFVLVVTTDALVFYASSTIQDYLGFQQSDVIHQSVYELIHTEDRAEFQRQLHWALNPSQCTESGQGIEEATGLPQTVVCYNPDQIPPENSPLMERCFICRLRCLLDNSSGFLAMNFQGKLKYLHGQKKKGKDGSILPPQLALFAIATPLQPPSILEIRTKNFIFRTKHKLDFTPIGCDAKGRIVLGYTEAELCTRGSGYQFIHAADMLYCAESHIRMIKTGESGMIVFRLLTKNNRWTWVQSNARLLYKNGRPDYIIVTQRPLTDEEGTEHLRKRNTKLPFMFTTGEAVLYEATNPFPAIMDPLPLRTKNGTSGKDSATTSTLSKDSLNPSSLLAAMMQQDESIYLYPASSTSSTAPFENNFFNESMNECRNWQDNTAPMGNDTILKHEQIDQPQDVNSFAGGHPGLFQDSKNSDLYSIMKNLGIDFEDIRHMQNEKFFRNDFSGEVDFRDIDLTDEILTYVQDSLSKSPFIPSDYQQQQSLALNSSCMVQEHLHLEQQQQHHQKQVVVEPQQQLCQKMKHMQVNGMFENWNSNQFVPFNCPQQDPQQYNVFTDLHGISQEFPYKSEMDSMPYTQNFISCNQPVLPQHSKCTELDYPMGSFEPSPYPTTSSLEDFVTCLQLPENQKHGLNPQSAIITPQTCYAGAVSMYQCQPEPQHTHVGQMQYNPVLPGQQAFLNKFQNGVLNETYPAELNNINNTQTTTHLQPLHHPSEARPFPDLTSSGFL
Outline: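 HepG2 cells stably carrying a 20-DRE firefly luciferase reporter (HG2L7.5c1) treated with compound for 24 hr at 37C. Luciferase read by ONE-Glo luminescence, with CellTiter-Fluor viability read first.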

[14] = qHTS assay to identify small molecule that activate the aryl hydrocarbon receptor (AhR) signaling pathway - cell viability counter screen (AID 743086);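 note: HepG2 liver cells carrying the AhR DRE luciferase reporter; nearly all actives have a fitted effect of over 45% in size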
Outline: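 HepG2-AhR-luc (HG2L7.5c1) cells, 4000/well, were preincubated 5 h at 37C, exposed to compound in qHTS format for 24 hr at 37C, then given CellTiter-Fluor for 30 min; viability was read as fluorescence in the reporter wells.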

[15] = molecular target: Peroxisome proliferator-activated receptor gamma (Homo sapiens) (UniProt P37231); experiment: qHTS assay to identify small molecule agonists of the peroxisome proliferator-activated receptor gamma (PPARg) signaling pathway (AID 743094; active = well fitted activation curve with a large enough effect in the signal ratio in the repeat runs, not every such curve was filed as active; inconclusive = weak or mixed curves, or effect the other way; inactive = no such curve, though single readings can be large or run the other way; the % refers to the signal ratio)
Chain of Peroxisome proliferator-activated receptor gamma (Homo sapiens) (P37231 whole entry, looked up): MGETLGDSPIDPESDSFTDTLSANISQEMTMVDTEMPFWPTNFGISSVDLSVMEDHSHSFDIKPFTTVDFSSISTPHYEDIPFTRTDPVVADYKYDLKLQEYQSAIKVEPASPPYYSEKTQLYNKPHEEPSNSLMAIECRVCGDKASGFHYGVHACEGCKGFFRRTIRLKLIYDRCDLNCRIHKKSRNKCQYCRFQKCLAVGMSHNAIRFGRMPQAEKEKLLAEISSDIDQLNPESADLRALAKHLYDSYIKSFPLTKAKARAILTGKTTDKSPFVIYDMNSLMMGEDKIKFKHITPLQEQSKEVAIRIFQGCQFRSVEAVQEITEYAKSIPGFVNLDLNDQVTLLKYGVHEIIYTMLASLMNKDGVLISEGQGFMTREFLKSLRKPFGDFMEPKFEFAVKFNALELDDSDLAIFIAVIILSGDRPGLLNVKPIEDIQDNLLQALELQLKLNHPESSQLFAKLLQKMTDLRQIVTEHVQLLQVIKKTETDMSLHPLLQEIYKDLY
Outline: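 Compounds dissolved in DMSO were added to PPARg UAS-bla HEK293H cells for 17 h at 37C, and reporter expression was quantified by fluorescence intensity after 1 h with LiveBLAzer B/G FRET substrate.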

[16] = molecular target: Peroxisome proliferator-activated receptor gamma (Homo sapiens) (UniProt P37231); experiment: qHTS assay to identify small molecule antagonists of the peroxisome proliferator-activated receptor gamma (PPARg) signaling pathway (AID 743191; calls by dose curve; note: nearly all actives have a fitted effect of over 30% in size)
Outline: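 GeneBLAzer PPARg UAS-bla HEK293H cells carrying a UAS-driven beta-lactamase reporter were plated at 3000 cells/well, preincubated 5 h at 37C, then given compound for 17 h at 37C; LiveBLAzer B/G FRET substrate was read after 1 h at room temperature.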

[17] = qHTS assay to identify small molecule antagonists of the peroxisome proliferator-activated receptor gamma (PPARg) signaling pathway - cell viability counter screen (AID 743194); conditions: Potency: co-treated with 50 nM rosiglitazone; note: nearly all actives have a fitted effect of over 55% in size
Outline: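 PPARg-UAS-bla HEK293H cells were plated, rested 5 h at 37 C, then treated with compounds plus rosiglitazone (50 nM final) for 17 h at 37 C; viability was then read by CellTiter-Glo luminescence after 30 min at room temperature.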

[18] = qHTS assay for small molecule agonists of the antioxidant response element (ARE) signaling pathway (AID 743202; active = well fitted activation curve with a large enough effect in the signal ratio in the repeat runs, not every such curve was filed as active; inconclusive = weak or mixed curves, or effect the other way; inactive = no such curve, though single readings can be large or run the other way; the % refers to the signal ratio)
Outline: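 Read-out: LiveBLAzer B/G FRET substrate fluorescence after 2 h at room temperature, following 16 h compound treatment at 37 C of HepG2 cells carrying an ARE-driven beta-lactamase reporter.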

[19] = molecular target: Estrogen receptor (Homo sapiens) (UniProt P03372); experiment: qHTS assay to identify small molecule agonists of the estrogen receptor alpha (ER-alpha) signaling pathway using the BG1 cell line (AID 743079); conditions: BG1Luc4E2 cells, ERE-luciferase agonist, 22 h; note: nearly all actives have a fitted effect of over 20% in size; note: potency is the fitted concentration of half-maximal effect
[20] = qHTS assay to identify small molecule antagonists of the estrogen receptor alpha (ER-alpha) signaling pathway using the BG1 cell line (AID 743080; calls by dose curve; note: nearly all actives have a fitted effect of over 25% in size)
Outline: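 Antagonist mode: compounds in DMSO were pinned onto BG1-Luc-4E2 cells alongside 17beta-estradiol agonist, incubated 21.5 h, and ERE-driven luciferase measured with ONE-Glo. Cytotoxicity was multiplexed using CellTiter-Fluor fluorescence.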
% is set by controls: 0 for no effect and ±100 for the full control effect.

COc1cccc2c1cc([N+](=O)[O-])c1c(C(=O)O)cc3c(c12)OCO3
active: Potency [1] 3.06 µM | Potency [2] 2.73 µM | Potency [4] 21.9 µM [inconclusive] | Potency [6] 61.1 µM | Potency [7] 10.9 µM | Potency [8] 24.3 µM | Potency [9] 17.2 µM | Potency [10] 3.89 µM
inactive: Potency [3] | Potency [5] | outcome [11]

O=C1c2ccccc2C(=O)c2ccccc21
inactive: Potency [1] | Potency [2] | Potency [3] | Potency [4] | outcome [12] | Potency [5] | Potency [7] | Potency [8] | Potency [13] | outcome [14] | outcome [15] | Potency [16] | Potency [17] | Potency [18] | Potency [9] | Potency [10]

CC(=O)Nc1cc([As](=O)(O)O)ccc1O
inactive: Potency [1] | Potency [2] | Potency [3] | Potency [4] | Potency [5] | activation ([19]; at 70.3 µM (top of the series)) 10% | Potency [6] | Potency [7] | Potency [8] | outcome [14] | outcome [15] | Potency [16] | Potency [17] | Potency [18] | Potency [9] | Potency [10]

c1coc(-c2nc3ccccc3[nH]2)c1
inactive: Potency [1] | Potency [2] | Potency [3] | Potency [4] | outcome [12] | Potency [6] | Potency [7] | Potency [8] | outcome [14] | outcome [15] | Potency [16] | Potency [17] | Potency [18] | Potency [9] | Potency [10] | outcome [11]
active: Potency [19] 30.6 µM | Potency [13] 30.6 µM

Cc1cccc(C#N)c1
inactive: Potency [1] | Potency [2] | Potency [3] | outcome [12] | Potency [5] | Potency [6] | Potency [7] | Potency [8] | Potency [13] | outcome [14] | outcome [15] | Potency [17] | Potency [18] | outcome [11]
active: Potency [19] 68.2 µM

OC(c1ccc(F)cc1)(c1cncnc1)c1ccccc1Cl (stereo unspecified)
inactive: Potency [1] | Potency [2] | Potency [3] | Potency [4] | outcome [12] | Potency [6] | Potency [8] | outcome [14] | outcome [15] | Potency [17] | Potency [9] | Potency [10]
active: Potency [5] 49 µM [activator]

CCOc1nc(C(Cl)(Cl)Cl)ns1
inactive: Potency [1] | Potency [2] | Potency [3] | outcome [12] | Potency [5] | activation ([19]; at 70.3 µM (top of the series)) 4.23% | Potency [20] | Potency [6] | Potency [7] | Potency [8] | outcome [14] | outcome [15] | Potency [17] | Potency [18] | Potency [9] | Potency [10] | outcome [11]

O=[N+]([O-])c1cccc2cccnc12
active: Potency [13] 35.3 µM
inactive: Potency [1] | Potency [2] | Potency [3] | outcome [12] | Potency [5] | activation ([19]; at 95 µM (top of the series)) -10.4% | Potency [6] | Potency [7] | Potency [8] | outcome [14] | outcome [15] | Potency [16] | Potency [17] | Potency [9] | Potency [10] | outcome [11]

ClC(Br)Br
inactive: Potency [1] | Potency [2] | Potency [3] | outcome [12] | Potency [5] | activation ([19]; at 70.3 µM (top of the series)) 1.01% | Potency [20] | Potency [6] | Potency [7] | Potency [8] | Potency [13] | outcome [14] | outcome [15] | Potency [16] | Potency [17] | Potency [18] | Potency [9] | Potency [10]

CCN(Cc1ccc(Cl)nc1)/C(=C/[N+](=O)[O-])NC
inactive: Potency [1] | Potency [2] | Potency [3] | outcome [12] | Potency [5] | activation ([19]; at 70.3 µM (top of the series)) 1.15% | Potency [20] | Potency [6] | Potency [7] | Potency [8] | outcome [14] | outcome [15] | Potency [17] | Potency [18] | Potency [9] | Potency [10] | outcome [11]

C[N+](C)=CCl
inactive: Potency [1] | Potency [2] | Potency [3] | outcome [12] | Potency [5] | activation ([19]; at 70.3 µM (top of the series)) 20.5% | Potency [20] | Potency [6] | Potency [7] | Potency [8] | outcome [14] | outcome [15] | Potency [16] | Potency [17] | Potency [18] | Potency [9] | Potency [10] | outcome [11]

Oc1c(Cl)cccc1Cl
inactive: Potency [1] | Potency [2] | Potency [3] | outcome [12] | Potency [5] | activation ([19]; at 70.3 µM (top of the series)) 20.4% | Potency [6] | Potency [7] | Potency [8] | outcome [14] | outcome [15] | Potency [16] | Potency [17] | Potency [9] | Potency [10] | outcome [11]

ClC(Cl)Br
inactive: Potency [1] | Potency [2] | Potency [3] | Potency [4] | outcome [12] | Potency [5] | Potency [6] | Potency [7] | Potency [8] | Potency [13] | outcome [14] | outcome [15] | Potency [16] | Potency [17] | Potency [18] | Potency [9] | Potency [10] | outcome [11]

O=C1OC(c2ccc(O)c(S(=O)(=O)O)c2)(c2ccc(O)c(S(=O)(=O)O)c2)c2c(Br)c(Br)c(Br)c(Br)c21
inactive: Potency [1] | Potency [2] | Potency [3] | outcome [12] | Potency [5] | activation ([19]; at 70.3 µM (top of the series)) -0.304% | Potency [20] | Potency [7] | Potency [8] | outcome [14] | outcome [15] | Potency [16] | Potency [17] | Potency [9] | Potency [10] | outcome [11]

COP(=S)(OC)Oc1ccc(S(N)(=O)=O)cc1
inactive: Potency [1] | Potency [2] | Potency [3] | Potency [4] | Potency [5] | activation ([19]; at 70.3 µM (top of the series)) 10.7% | Potency [6] | Potency [7] | Potency [8] | outcome [15] | Potency [16] | Potency [17] | Potency [18] | Potency [10] | outcome [11]

O=S(=O)(O)C(F)(F)C(F)(F)C(F)(F)C(F)(F)C(F)(F)C(F)(F)F
inactive: Potency [1] | Potency [2] | Potency [3] | Potency [4] | Potency [5] | activation ([19]; at 70.3 µM (top of the series)) -0.729% | Potency [20] | Potency [6] | Potency [7] | Potency [13] | outcome [14] | outcome [15] | Potency [16] | Potency [10] | outcome [11]

— PubChem BioAssay (Tox21)
